Each structure is given as a SMILES string. Entries with a potency or affinity are not part of this list. Values without a mark were called inactive. The rule behind the calls is not given here.

Among the data in PubChem BioAssay AID743446 (Broad Institute, 2014) are max activity values, retold here.

The nature of the test: viability loss in HEK293 cells – cell-based, plate reader, cherry-picked samples, cytotoxicity control, dose response (AID 743446). Conditions: hits give low values; at 26 µM unless noted.
As to `O=S1(=O)CCOC[C@H](CC2CCCCC2)N1Cc1ccccc1F`, the max activity is -17.9% [at 0.1 µM].

For the molecule `CCC(=O)N(C)C[C@H]1Oc2cc(C#CCC(C)C)ccc2S(=O)(=O)N([C@H](C)CO)C[C@@H]1C`, the max activity is 21.8% [at 0.05 µM].

Turning to `N#C[C@@H]1[C@H](c2ccc(C#Cc3ccccc3F)cc2)[C@@H](CO)N1C(=O)C1CCC1`, the max activity is 28.6% [at 6 µM].

Regarding `Cc1ccnc(Nc2nc(-c3sc(C)nc3C)cs2)c1`, the max activity is -16.3% [at 6 µM].

In the case of `Cc1ccccc1C(=O)Nc1ccc2c(c1)OCCO2`, the max activity was -9.3% [at 0.05 µM].

Consider `Cc1ccc2nc(-c3ccc(N)cc3)sc2c1`, for which the max activity was 21.7% [at 3 µM].

Consider `CC(=O)c1ccc(S(=O)(=O)N2CCC(NC(=O)Nc3cccc(F)c3)CC2)cc1`, for which the max activity was 28.3% [at 3 µM].

As to `COc1ccc(CCNC(=O)C2CCN(S(=O)(=O)c3ccc(Cl)cc3)CC2)cc1OC`, the max activity is -15% [at 0.05 µM].

Take `CC(C)(C)c1ccc(Cn2c(=O)cnc3ccccc32)cc1`: the max activity is -26.8% [at 12 µM].

For `O=C(c1ccccc1)N1CCSc2sccc2C1=O`, the max activity is 36.7%.

For the molecule `Cc1cc(-c2nc3cc(F)ccc3s2)ccc1N`, the max activity is 28.1% [at 1.6 µM].

For the molecule `CCn1cc(S(=O)(=O)Nc2cccnc2)cn1`, the max activity was 9.79% [at 0.38 µM].

With `CCCCC(=O)N(C)c1c(C)nc2ccc(C(=O)N3CCCCC3)cn12`, the max activity was -12.7% [at 12 µM].

For the molecule `CCN(CC)S(=O)(=O)c1cc(C(=O)OCC(=O)Nc2ccc(-c3nc4ccc(C)cc4s3)cc2)ccc1F`, the max activity is -18.3%.

On to `O=C(NCCc1ccccc1)c1ccc2c(c1)OCCO2`, for which the max activity was 15.3% [at 0.195 µM].

Take `Cc1cnc(NC(=O)COc2ccccc2Cl)s1`: the max activity is 11.6%.

Take `CCc1nnc(NC(=O)CSc2nnc3ncccn23)s1`: the max activity is 33.7%.

With `Cc1ccnc(N2C(=O)c3ccccc3C2Nc2ccc3c(c2)OCCO3)c1` (stereo not drawn), the max activity was 25.2% [at 0.05 µM].

Consider `COc1ccc(-c2cc(C)nc3c(-c4ccccc4)cnn23)cc1`, for which the max activity is -10.2%.

Take `Brc1ccc(-c2nc(-c3ccccn3)no2)o1`: the max activity was -10%.

As for `COc1cc(C(=O)Nc2nc(-c3cccs3)cs2)cc(OC)c1OC`, the max activity was 53.9% [at 6 µM].

For the molecule `COc1ccc(S(=O)(=O)N2CCCCN3[C@H](CO)[C@H](c4ccc(-c5cccnc5)cc4)[C@@H]3C2)cc1`, the max activity is -10.9% [at 12 µM].

For `O=C(Nc1cccnc1)c1cc(-c2ccc3c(c2)OCO3)on1`, the max activity was 26.9% [at 12 µM].

For `Cc1ccc2nc(-c3ccc(NC(=O)c4cccnc4)cc3)oc2c1`, the max activity is -17.1% [at 0.1 µM].

On to `COc1ccc(-c2cc3nc(NCC4CCCCC4)n(C)c(=O)c3s2)cc1OC`, for which the max activity was 41.6% [at 1.6 µM].

With `N#C[C@@H]1[C@H](c2ccc(C#CC3CCCCC3)cc2)[C@@H](CO)N1C(=O)c1cccc(F)c1`, the max activity is 43.6% [at 0.09 µM].

As for `O=C(Nc1cccc(C(=O)O)c1)Nc1ccc2c(c1)OCO2`, the max activity is -18.7% [at 0.195 µM].

With `Cc1ccc(-c2nc(-c3ccncc3)no2)c(Cl)c1`, the max activity is 10% [at 1.6 µM].

Turning to `C[C@H](CO)N1C[C@H](C)[C@H](CN(C)C(=O)Nc2cccc3ccccc23)OCCCC[C@H](C)Oc2ccc(NC(=O)c3ccccc3)cc2C1=O`, the max activity was 31.2% [at 12 µM].

Turning to `CCn1c2ccccc2c2cc(CNCc3ccc(OC)cc3OC)ccc21`, the max activity was -98.9%.

As to `C[C@H](CO)N1C[C@H](C)[C@@H](CN(C)C(=O)Nc2ccc3c(c2)OCO3)Oc2c(cccc2N(C)C)C1=O`, the max activity is -7.24% [at 0.8 µM].

For `COc1cccc(NC(=O)Nc2cccc(C(=O)O)c2)c1`, the max activity is -21.7% [at 3 µM].

In the case of `N#C[C@@H]1[C@H](c2ccc(C#Cc3cccc(F)c3)cc2)[C@@H](CO)N1C(=O)C1CCC1`, the max activity was 22.1% [at 12 µM].

As for `COc1ccc(C(=O)CC(Sc2ccccc2N)c2ccc(OC)cc2)cc1` (stereo not drawn), the max activity is 24.8% [at 0.8 µM].

As to `Cc1ccc(NC(=O)c2ncn(CC(=O)N3CCN(c4ccccn4)CC3)n2)cc1C`, the max activity was -13.4% [at 0.195 µM].

Take `COCCn1c(C)cc(C(=O)CSc2nc3ccccc3s2)c1C`: the max activity is -17.4%.

In the case of `O=C(Nc1cccc(C(=O)O)c1)Nc1ccccc1Cl`, the max activity was -26.9% [at 6 µM].

Take `CC(=O)Nc1cccc(-c2ccnc3c2CC(C(=O)NCc2cccnc2)O3)c1` (stereo not drawn): the max activity is 0% [setting not given].
